Screens from PubChem BioAssay.
FAS-TE inh: FAS thioesterase domain inhibitors, primary screen, biochemical, fluorescence intensity, uHTS; Fatty acid synthase (Homo sapiens), P49327; recombinant FAS-TE, OMFH fluorogenic substrate, fluorescence endpoint; inhibition, % at 15 µM; hit rate 0.67% among 360,000;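 active means compounds whose normalised, plate-corrected inhibition of enzyme fluorescence in the single-dose primary screen is 50% or more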;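 further: 0% = DMSO with enzyme and 100% = substrate without enzyme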
ADAM10 inh: human ADAM10 inhibitors, primary screen, biochemical, QFRET, HTS | Disintegrin and metalloproteinase domain-containing protein 10 (Homo sapiens), O14672 | recombinant ADAM10, EDANS/DABCYL FRET peptide cleavage, 3 h | inhibition, % at 7 µM | hit rate 0.62% among 370,000 | AID 720582, 2013;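 active means inhibition above a per-campaign cutoff equal to the mean of compounds falling between control-based bounds plus 3 SD, cut at about 20% in these data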;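 further: 0% = DMSO wells while the 100% control is not disclosed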
Target sequence (O14672 214-748 limits assumed): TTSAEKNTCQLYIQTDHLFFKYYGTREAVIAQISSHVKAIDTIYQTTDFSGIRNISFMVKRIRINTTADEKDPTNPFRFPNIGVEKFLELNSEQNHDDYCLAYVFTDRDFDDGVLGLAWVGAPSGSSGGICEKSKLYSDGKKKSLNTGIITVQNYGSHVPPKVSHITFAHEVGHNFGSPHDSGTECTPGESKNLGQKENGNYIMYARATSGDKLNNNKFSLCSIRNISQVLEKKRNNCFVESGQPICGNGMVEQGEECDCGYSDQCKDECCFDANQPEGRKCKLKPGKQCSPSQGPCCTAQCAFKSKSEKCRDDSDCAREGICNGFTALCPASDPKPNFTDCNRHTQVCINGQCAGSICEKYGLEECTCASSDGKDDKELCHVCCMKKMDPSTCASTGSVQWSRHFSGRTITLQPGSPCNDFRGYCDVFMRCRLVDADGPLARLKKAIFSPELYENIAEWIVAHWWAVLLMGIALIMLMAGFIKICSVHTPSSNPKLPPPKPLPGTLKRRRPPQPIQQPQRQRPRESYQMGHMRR
aDG glyco up: activators of alpha-DG glycosylation, primary screen, uHTS, Pro5-aDG cells, AlphaScreen; alpha-DG glycosylation AlphaScreen (IIH6); 0% Pro5, 100% B10-LARGE cell signal; activation, % at 10 µM; hit rate 0.22% among 360,000;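 active means activation of at least 8% versus controls, or a plate z-score of at least 8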;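 further: Pro5 are CHO cells carrying HIG-tagged alpha-DG that lacks glycosylation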
GRIN3A LBD mod: binders of NR3A ligand-binding domain, primary screen, biophysical, differential scanning fluorimetry, uHTS; Glutamate receptor ionotropic, NMDA 3A (GRIN3A) ligand-binding domain; NR3A LBD differential scanning fluorimetry, Tm shift; 0% = protein alone, 100% = glycine-bound protein; Tm shift relative to glycine control, % at 25 µM; hit rate 2.5% among 340,000;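 active means melting temperature shift of at least 10% of the positive control shift, at one fixed dose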
ADAM17 inh: ADAM17 inhibitors, primary screen, biochemical, QFRET. Disintegrin and metalloproteinase domain-containing protein 17 (Homo sapiens), P78536. recombinant ADAM17, EDANS/DABCYL FRET peptide cleavage. hit rate 0.83% among 370,000. AID 720648, 2013. inhibition, % at 6.95 µM;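 active means inhibition above the mean of compounds lying between control limits plus 3 SD, set per campaign, cut at about 8.5% in these data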;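 further: 0% = DMSO-only wells as the low control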
ADAM10 confirm: human ADAM10 inhibitors, confirmation, biochemical, QFRET, triplicate; shares compounds with ADAM10 inh; ADAM10 QFRET peptide cleavage, EDANS fluorescence; inhibition, % at 6.95 µM; hit rate 1% among 2,100; AID 743208, 2013;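 active means inhibition above about 20% chosen separately for each screening run, limit read from the data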;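 further: 0% = DMSO wells and 100% = marimastat wells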
ADAM17 ctr: ADAM17 inhibitors, counter-screen for ADAM10 exosite inhibitor project, biochemical, QFRET, high throughput | shares compounds with ADAM10 inh | ADAM17 QFRET peptide cleavage, EDANS fluorescence | inhibition, % at 6.95 µM | hit rate 0.5% among 2,100 | AID 743214, 2013;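 active means mean triplicate inhibition above the solvent-only control wells' mean plus 3 SD, cut at about 12% in these data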;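 further: 0% = DMSO wells and 100% = marimastat wells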
ADAM10 ctr: ADAM10 inhibitors, counter-screen for ADAM17 exosite inhibitor project, biochemical, FRET, human ADAM10; shares compounds with ADAM17 inh; recombinant ADAM10, EDANS/DABCYL FRET peptide cleavage, 3 h; inhibition, % at 6.95 µM; hit rate 47% among 2,900;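 active means mean inhibition over the triplicate runs exceeds the activity threshold set in the earlier primary screen, cut at about 20% in these data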;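 further: 0% = DMSO wells and 100% = marimastat wells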
ADAM17 confirm: ADAM17 inhibitors, hit retest, confirmation, biochemical, QFRET peptide cleavage; AID 743257, 2014; recombinant ADAM17, EDANS/DABCYL QFRET peptide cleavage; shares compounds with ADAM17 inh; inhibition, % at 6.95 µM; hit rate 65% among 2,900;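 active means mean inhibition across replicates above the hit cutoff set in the primary screen, cut at about 8.5% in these data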;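 further: 0% = DMSO wells and 100% = marimastat wells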
* = called active by the depositor; nt = no result given; ! = not active in a repeat. Compounds with a hit are over-represented: about 4% of the library has one in this group of screens.

SMILES | FAS-TE inh | ADAM10 inh | aDG glyco up | GRIN3A LBD mod | ADAM17 inh | ADAM10 confirm | ADAM17 ctr | ADAM10 ctr | ADAM17 confirm
CN(C)S(=O)(=O)c1cccc(NC(=O)COC(=O)c2cn(-c3ccccc3)nc2-c2ccccc2)c1 | 27 | 29* | 0 | 14* | 11* | 8 | 3 | 31* | 19*
O=C(Nc1cc(Cl)ccc1O)C1CC(c2c(F)cccc2Cl)=NO1 (stereo not given) | 9 | 26* | 0 | 0 | 9.6* | 9 | 4 | 19 | 12*
C#CCN(C(=O)c1cc(COc2cccc(C(F)(F)F)c2)on1)C1CCCCC1 | 29 | 24* | 0 | -5 | 10* | 8 | 3 | 55* | 19*
CCOC(=O)[C@H]1[C@H]2COc3ccc(Cl)cc3[C@@H]2N2C(=O)CN(Cc3ccccc3)C(=O)[C@@]12C | 14 | 2 | 0 | -1 | 1 | nt | nt | nt | nt
CN(C)S(=O)(=O)c1cccc(NC(=O)COC(=O)c2cccc(S(=O)(=O)N3CCc4ccccc4C3)c2)c1 | 29 | 23* | 0 | -11 | 11* | 7 | 2 | 16 | 12*
CN1CCN(c2oc(COc3ccc(-c4ccccc4)cc3)nc2C#N)CC1 | 17 | 27* | 0 | -3 | 18* | 3 | 1 | 23* | 14*
COc1cc(/C=C/C(=O)OCC(=O)NC(=O)NC(C)(C)C)ccc1OCC#N | -13 | -77 | 0 | -4 | -25 | nt | nt | nt | nt
CCOC(=O)[C@H]1[C@H]2COc3cc(OC)ccc3[C@@H]2N2C(=O)CN(Cc3ccccc3)C(=O)[C@@]12C | -1 | -4 | 0 | -1 | 5 | nt | nt | nt | nt
O=C(NCc1ccc(OC(F)(F)F)cc1)C1CC(c2c(Cl)cccc2Cl)=NO1 (stereo not given) | 27 | 21* | 0 | -7 | 9.5* | 2 | 0 | 24* | 13*
COC(=O)C1(C(=O)OC)C[C@H](/C=C/c2ccccc2)N(Cc2ccccc2OC)[C@@H]1c1cccc(Br)c1 | nt | -1 | 0 | nt | -1 | nt | nt | nt | nt
COCCOc1ccc(C(F)(F)F)cc1NC(=O)COC(=O)c1ccc(N2CCCC2=O)cc1 | 1 | -14 | 0 | -1 | -6 | nt | nt | nt | nt
CN1CCN(CCCNC(=O)c2nnc(Cc3c(F)cccc3Cl)o2)CC1 | -3 | -1 | 0 | -3 | -3 | nt | nt | nt | nt
O=C(NCc1cc(C(F)(F)F)cc(C(F)(F)F)c1)C1CC(c2ccccc2C(F)(F)F)=NO1 (stereo not given) | nt | 31* | nt | -16 | 17* | 0 | 0 | 49* | 25*
O=C(COC(=O)c1ccc(Sc2ncn[nH]2)c([N+](=O)[O-])c1)Nc1ccc(Cl)c(Cl)c1 | nt | 20* | nt | nt | 10.0* | 8 | 1 | 38* | 20*
O=C(Nc1nc(-c2ccc(S(=O)(=O)N3CCOCC3)cc2)cs1)c1ccccc1 | 22 | 21*! | 0 | -3 | 11*! | 10 | 5 | 0 | 7
O=C(NC(=S)NCc1ccccc1)c1ccccc1F | 17 | -9 | 0 | 3 | -3 | nt | nt | nt | nt
COc1nc(C)c2cc(C)oc2n1 | 4 | 5 | 0 | -3 | -4 | nt | nt | nt | nt
Cc1cc2cc3c(=O)[nH]c(=O)cc-3n(CC(O)C(O)C(O)CO)c2cc1C (stereo not given) | -7 | -139 | 0 | nt | -40 | nt | nt | nt | nt
CC1(C)CC(=O)c2c(nc(SCC(=O)Nc3nsc(-c4ccccc4)n3)c(C#N)c2-c2ccccc2)C1 | 44 | 6 | 2 | -1 | -5 | nt | nt | nt | nt
COc1ccccc1N1CCN(C(=O)c2cccc(S(=O)(=O)Nc3ccccc3F)c2)CC1 | -5 | -2 | 0 | 1 | -1 | nt | nt | nt | nt
CC(C)CC(C(=O)OCC(=O)Nc1cccc(Cl)c1)N1C(=O)C2CC=CCC2C1=O (stereo not given) | 19 | 35* | 0 | -2 | 17* | 3 | 0 | 27* | 11*
CCCCCCC/C=C(\C)[C@@H](O)[C@@H](C)C(=O)N1CCC[C@@H]1C(=O)O | nt | 8 | nt | nt | -1 | nt | nt | nt | nt
CCN(CC)C(=O)[C@H]1C[C@H](CC(=O)NCc2cccc(C(F)(F)F)c2)C(=O)N2CCc3c([nH]c4ccc(Cl)cc34)[C@]12C | 36 | 23* | 0 | -2 | 11* | 3 | 1 | 31* | 13*
C#CCNC(=O)C[C@@H]1C[C@@]2(C(=O)OCC)CCCC=C2N(Cc2cccc3ccccc23)C1=O | 3 | 7 | 0 | nt | 6 | nt | nt | nt | nt
CC(C)NCC(O)COC1C2CC3CC(C2)CC1C3 (stereo not given) | -6 | 9 | 0 | -1 | 1 | nt | nt | nt | nt
N#Cc1nc(COc2ccc(Cl)cc2)oc1N1CCN(Cc2ccccc2)CC1 | 21 | 22* | 0 | 2 | 8.6* | 1 | 1 | 26* | 16*
O=C(Cc1c(Sc2ccccc2)c2ccccc2n1Cc1ccccc1)NCCO | 12 | 30* | 0 | -1 | 14* | 5 | 1 | 15 | 9.1*
O=C(c1cc(COc2cccc(C(F)(F)F)c2)on1)N1CCC(c2ccccc2)CC1 | 31 | 26* | 0 | -7 | 12* | 5 | 2 | 35* | 20*
Cc1cc(NC(=O)CS(=O)(=O)c2cn(Cc3cccc(Cl)c3)c3ccccc23)no1 | 12 | 20* | 0 | nt | 11* | 0 | 0 | 11 | 7
Cc1ccccc1S(=O)(=O)NC(=O)C1(C)CCN1C(=O)Cc1ccccc1Cl (stereo not given) | -4 | -25 | 0 | nt | -5 | nt | nt | nt | nt
